According to PubChem BioAssay (Tox21):
Inconclusive results are not listed. The source made the active and inactive calls. Calls follow the shape of the dose curve; as a rule, active = well fitted curve in the direction sought with a large enough effect in the repeat runs; inconclusive = weak or mixed curves; inactive = no such curve, though single readings can be large; an effect the other way counts as inactive or inconclusive.

Legend:
[1] = qHTS RealTime-Glo MT Cell Viability Assay in HEK293 cells - 32 hour (AID 1224868); also: top concentration of the series differs between compounds; nearly all actives have a fitted effect of over 50% in size
Outline: (§1)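 Nonlytic real-time viability readout: viable cells convert prosubstrate to NanoLuc substrate, giving luminescence proportional to live cell number. HEK293, 600 cells/well, compound added after 5 h, continuous culture at 37 C.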

[2] = A CellTox Green Cytotoxicity Assay to monitor cytotoxicity in HEK293 cells - 0 hour (AID 1224869); also: nearly all actives have a fitted effect of over 50% in size
Outline: (§2)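 Dead-cell fluorescence measured kinetically: asymmetric cyanine dye, HEK293, 600 cells/well, 5 h settle, 23 nL cpd/DMSO, 37 C, reads 0–40 h every 8 h.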

[3] = qHTS RealTime-Glo MT Cell Viability Assay in HepG2 cells - 40 hour (AID 1224870); also: nearly all actives have a fitted effect of over 50% in size
Outline: (§3)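 Real-time viability: cells seeded at 600 per well together with NanoLuc and cell-permeant prosubstrate, compounds added after 5 h incubation. Luminescence tracked at 0, 8, 16, 24, 32 and 40 h of exposure.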

[4] = A CellTox Green Cytotoxicity Assay to monitor cytotoxicity in HEK293 cells - 40 hour (AID 1224871); also: nearly all actives have a fitted effect of over 45% in size
Outline: as §2

[5] = qHTS RealTime-Glo MT Cell Viability Assay in HEK293 cells - 16 hour (AID 1224872); also: top concentration of the series differs between compounds; nearly all actives have a fitted effect of over 50% in size
Outline: as §1

[6] = qHTS RealTime-Glo MT Cell Viability Assay in HEK293 cells - 40 hour (AID 1224874); settings: RealTime-Glo luminescence, active compounds read low; also: nearly all actives have a fitted effect of over 50% in size
Outline: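 600 HEK293 cells per well, dispensed already mixed with RealTime-Glo MT reagents. Compound dosing came 5 h later. The same wells were read for luminescence at 0, 8, 16, 24, 32 and 40 h of exposure at 37 C.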

[7] = A CellTox Green Cytotoxicity Assay to monitor cytotoxicity in HEK293 cells - 24 hour (AID 1224875); also: series mostly up to about 77 µM; nearly all actives have a fitted effect of over 45% in size
Outline: as §2

[8] = A CellTox Green Cytotoxicity Assay to monitor cytotoxicity in HepG2 cells - 16 hour (AID 1224876); also: nearly all actives have a fitted effect of over 45% in size
Outline: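 First, HepG2 cells (600/well) mixed with reagent were plated; second, after 5 h at 37 C they received compounds via pintool; third, fluorescence was measured at 0 h through 40 h at 8 h intervals.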

[9] = qHTS RealTime-Glo MT Cell Viability Assay in HepG2 cells - 32 hour (AID 1224877); also: nearly all actives have a fitted effect of over 55% in size
Outline: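 Luminescence read-out: viable HepG2 cells reduce a prosubstrate to a NanoLuc substrate, giving a signal proportional to live cell number. Reads taken at 0, 8, 16, 24, 32 and 40 h of compound exposure at 37 C.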

[10] = qHTS RealTime-Glo MT Cell Viability Assay in HepG2 cells - 8 hour (AID 1224873); also: nearly all actives have a fitted effect of over 55% in size
Outline: as §3
% is scaled to controls: 0 for no effect and ±100 for the full control effect.

CC(CN1CC(=O)NC(=O)C1)N1CC(=O)NC(=O)C1 (configuration not stated)
inactive: outcome [1] | outcome [2] | outcome [3] | Potency [4] | outcome [5] | max response [6] -4.03% | Potency [7] | Potency [8] | outcome [9]

O=C(O)CCCCCCCCCC(=O)O
inactive: outcome [1] | outcome [2] | outcome [3] | Potency [4] | outcome [5] | max response [6] 0.0039% | Potency [7] | Potency [8] | outcome [9]

O=C(c1ccccc1)c1cccc(O)c1
inactive: outcome [1] | outcome [2] | outcome [3] | Potency [4] | outcome [5] | outcome [10] | Potency [7] | Potency [8] | outcome [9]

N=C(N)N1CCc2ccccc2C1
inactive: activity change, negative = cytotoxic [1] 0.854% [at 6.97 µM] | cytotoxicity [2] -7.02% [at 6.97 µM] | activity change, negative = cytotoxic [3] 0.674% [at 6.97 µM] | cytotoxicity increase [4] -5.28% [at 6.97 µM] | activity change, negative = cytotoxicity [5] 1.8% [at 6.97 µM] | viability change, negative = cytotoxic [10] 0.945% [at 6.97 µM] | max response [6] 0.0826% | activity change [7] -12.7% [at 6.97 µM, active compounds read high] | activity change, negative = cytotoxic [9] 0.278% [at 6.97 µM]

COC(=O)c1ccccc1Cl
inactive: outcome [1] | outcome [2] | outcome [3] | Potency [4] | outcome [5] | max response [6] 2.48% | Potency [7] | Potency [8] | outcome [9]

C=CCON/C(CCC)=C1\C(=O)CC(C)(C)C(C(=O)OC)=C1O
inactive: outcome [1] | outcome [2] | outcome [3] | Potency [4] | outcome [5] | outcome [10] | max response [6] 3.04% | Potency [7] | outcome [9]

C=CCn1cc[n+](C)c1
inactive: outcome [1] | outcome [2] | outcome [3] | Potency [4] | outcome [5] | max response [6] -3.76% | Potency [7] | Potency [8] | outcome [9]

CC(=O)SCC(CC(=O)c1ccc(C)cc1)C(=O)O (configuration not stated)
inactive: outcome [1] | outcome [2] | outcome [3] | Potency [4] | outcome [5] | outcome [10] | max response [6] -0.0795% | Potency [7] | Potency [8] | outcome [9]

N#Cc1cc(NC(=O)C(=O)O)c(Cl)c(NC(=O)C(=O)O)c1
inactive: outcome [1] | outcome [2] | outcome [3] | Potency [4] | outcome [5] | outcome [10] | max response [6] -0.333% | Potency [7] | Potency [8] | outcome [9]

COc1cc(OC)cc(OC)c1
inactive: outcome [1] | outcome [2] | outcome [3] | Potency [4] | outcome [5] | max response [6] 6.85% | Potency [7] | Potency [8] | outcome [9]

Cc1ccc(S(=O)(=O)NC(=O)NN2CC3CCCC3C2)cc1 (configuration not stated)
inactive: outcome [1] | outcome [2] | outcome [3] | Potency [4] | outcome [5] | outcome [10] | max response [6] 5.04% | Potency [7] | Potency [8] | outcome [9]

CC[N+](C)(CC)CC
inactive: outcome [1] | outcome [2] | outcome [3] | Potency [4] | outcome [5] | outcome [10] | max response [6] 13.2% | Potency [7] | Potency [8] | outcome [9]

CN(C)CCc1c[nH]c2ccc(CS(=O)(=O)N3CCCC3)cc12
inactive: outcome [1] | outcome [2] | outcome [3] | Potency [4] | outcome [5] | outcome [10] | max response [6] 7.03% | Potency [7] | Potency [8] | outcome [9]

NCC1CCC(C(=O)Oc2ccc(CCC(=O)O)cc2)CC1 (configuration not stated)
inactive: outcome [1] | outcome [2] | outcome [3] | Potency [4] | outcome [5] | max response [6] 8.81% | Potency [7] | Potency [8] | outcome [9]

CCCCN1C(=O)c2ccccc2C1=O
inactive: outcome [1] | outcome [2] | outcome [3] | Potency [4] | outcome [5] | outcome [10] | max response [6] -3.23% | Potency [7] | outcome [9]

O=C(O)Cc1c(Cl)ccc(Cl)c1Cl
inactive: outcome [1] | outcome [2] | outcome [3] | Potency [4] | outcome [5] | max response [6] 2.56% | Potency [7] | Potency [8]

CC(=O)OCC(=O)[C@@]1(O)CC[C@H]2[C@@H]3CCC4=CC(=O)C=C[C@]4(C)[C@H]3[C@@H](O)C[C@@]21C
inactive: outcome [1] | outcome [2] | outcome [3] | Potency [4] | outcome [5] | max response [6] -2.13% | Potency [7] | Potency [8] | outcome [9]

COC(=O)/C=C(\C)CCC=C(C)C
inactive: outcome [1] | outcome [2] | outcome [3] | Potency [4] | outcome [5] | outcome [10] | max response [6] 9.52% | Potency [7] | Potency [8] | outcome [9]

CN(C)CCC[C@@]1(c2ccc(F)cc2)OCc2cc(C#N)ccc21
inactive: outcome [1] | outcome [2] | outcome [3] | Potency [4] | outcome [5] | max response [6] -9.59% | Potency [7] | Potency [8]

CC(C)(C)c1ccc(N)cc1
inactive: outcome [1] | outcome [2] | outcome [3] | Potency [4] | outcome [5] | outcome [10] | max response [6] -2.84% | Potency [7] | outcome [9]

CCC(C)SSC(C)CC (configuration not stated)
inactive: outcome [1] | outcome [2] | outcome [3] | Potency [4] | outcome [5] | max response [6] 3.14% | Potency [7] | Potency [8] | outcome [9]

NNC(=O)CCCCC(=O)NN
inactive: outcome [1] | outcome [2] | outcome [3] | Potency [4] | outcome [5] | max response [6] 3.47% | Potency [7] | Potency [8] | outcome [9]
